About 13,000 (27%) of roughly 48,000 compounds showed an effect of 50% or more. Some of the results follow.
Tested on: Wolbachia pipientis
Assay: Anti-Wolbachia Cell-Based Screen
Type: functional
Parameters: scale not given: in the data most compounds retested in dose-response had high values
Conditions: 5 µM

SMILES	Percent Effect [%]
CC(C)c1nccn1-c1cccc(C2CCN(C)CC2)n1	4.105
CCN(CC)CC[C@H]1CN(C(=O)C2CCC2)CC[C@H]1CC(=O)O	-6.679
COc1cccc(OCC2CCCN(C(=O)c3ncc(F)cc3F)C2)c1 (configuration not stated)	-61.26
O=C(Nc1cnc(Oc2ccccc2F)nc1)C1CC1	-9.559
COc1ccc(C(C)NC(=O)NCCc2ccc(C)nc2)c(OC)c1 (configuration not stated)	8.171
COCC(=O)N1CCC(c2cc(N(C)C)cc(C)n2)CC1	144.6
CCOCC1CN(C(=O)c2ccco2)Cc2nn(C)cc21 (configuration not stated)	6.633
Cc1nn(C)c(C)c1C1CCCN1Cc1nc(-c2ccco2)no1 (configuration not stated)	17.11
Cl.Cl.OC(CN1CCN(Cc2cc(F)cc(F)c2)CC1)C1CC1 (configuration not stated)	-3.47
O=C(CCc1ccccc1)N1CCC(N2CCNC2=O)CC1	0.2283
COCCCNC(=O)CN1CCCC1c1c(C)nn(C)c1Cl (configuration not stated)	-2.309
COCc1nc(C(=O)N2CCCCC2Cn2cccn2)cs1 (configuration not stated)	0.9161
O=C(c1cnn(-c2ccccc2Cl)c1)N1CCN(CCO)CC1	103.1
Cc1ccoc1-c1nnc(CNCC2CCCN2c2cccnn2)o1 (configuration not stated)	10.61
CCn1c(C2CCCN(S(=O)(=O)C3CC3)C2)nn(CCN(C)C)c1=O (configuration not stated)	1.006
CCc1nnc(CN(CC)C(=O)C(C)n2ccnc2C(C)C)o1 (configuration not stated)	83.87
OC(COCc1ccccc1)CSc1nnc2ccccn12 (configuration not stated)	-5.176
CCN1C(=O)C2(CCOCC2)c2cc(NC(=O)c3csnn3)ccc21	5.242
Cc1nn(C)c(C)c1C1COCCN1C(=O)c1cc(F)ccc1F (configuration not stated)	96.87
CN(CCCc1cnn(C)c1)Cc1cc2n(n1)CCCN(C)C2	94.13
CNCC(=O)N1CCCC(c2cccc(Nc3nc(C)cc(C)n3)n2)C1 (configuration not stated)	-17.94
COc1ccc(C)cc1CN(C)Cc1nc2c(cnn2C)c(=O)[nH]1	-1.165
CNc1nc(C(=O)N2CCC3(CCCN(CC4CC4)C3=O)C2)cs1 (configuration not stated)	-46.01
CCN1CCCC1CN(CCN(C)C)S(=O)(=O)c1ccccc1C#N (configuration not stated)	-13.86
c1ccc(OCCN2CCC(c3nnc(-c4cccnc4)o3)CC2)cc1	108.1
Cc1cccc(-c2ccc(C(=O)NCC3CCCO3)c(=O)[nH]2)c1 (configuration not stated)	118.6

SMILES	Percent Effect [%]
Cc1ccccc1C1(CNC(=O)NC(C)c2nncn2C)CC1 (configuration not stated)	118.5
COCC(=O)NCc1cccc(Br)c1	-15.74
Cc1ccc(CNC2(Cc3cc(-c4ccccn4)on3)COC2)o1	-9.349
FC(F)(F)c1ccc(-n2ccnc2-c2cc3n(n2)CCNC3)cn1	0.08182
c1cnnc(N2CCCC2CNCc2noc(C3CC3)n2)c1 (configuration not stated)	124.8
Cc1ccc(N2CC[C@@H](NC(=O)c3cnccn3)[C@H](O)C2)nn1	13.4
CC(C)N1CC(NC(=O)c2ccc(Cl)s2)CC1=O (configuration not stated)	98.39
COc1c(C2CCCN2C(=O)c2ccco2)c(C)nn1C (configuration not stated)	-0.9591
CCc1cc(=O)[nH]c(SCc2ccccn2)n1	161.3
Cc1nc(CNC2CCc3nc(C(C)C)nn3C2)oc1C (configuration not stated)	22.08
CNC(=O)[C@H]1C[C@@H]2CN(S(=O)(=O)c3ccccc3)C[C@@H]2N1C(C)=O	-8.592
C1CCC(CSc2nnnn2C2CC2)OC1 (configuration not stated)	-5.592
Cc1nc(C)n(C2CCCN(C(=O)CCc3ccncc3)C2)n1 (configuration not stated)	4.522
CC1CCN(c2ncc3c(n2)CN(c2ccccc2)C3=O)CC1	-3.671
Cc1cnc(N2CCC3(CC2)CC(NC(=O)N(C)C)CO3)nc1 (configuration not stated)	3.12
CN(Cc1cccnc1)C1CC2(CCN(c3ncc(F)cn3)CC2)C1.O=C(O)C(F)(F)F.O=C(O)C(F)(F)F	-6.301
CN1CCC(O)(CCNC(=O)[C@@]23CNC[C@@H]2CN(C2CCCC2)C3)CC1	-8.037
CC(C#N)(NC(=O)COc1ccccc1Br)C1CC1 (configuration not stated)	18.27
COc1cccc(C(=O)Nc2ccc(OC3CCN(C)CC3)cc2)c1	16.42
Cc1cc(C)n(C2CCN(S(=O)(=O)N3CCOCC3)CC2)n1	108
COCCCN1CCC(NC2CSCCc3ccccc32)CC1 (configuration not stated)	3.161
O=C(c1cnccn1)N1CCc2ncnc(C3CCOC3)c2CC1 (configuration not stated)	-0.4646
Cc1cc(C2CCCN2C(=O)NCc2ccccn2)on1 (configuration not stated)	-32.12
CCC(C)NC(=O)CN1CCOCC1 (configuration not stated)	4.194
CS(=O)(=O)N1CCC(C(=O)N2CCC(Cn3cccn3)CC2)CC1	-10.97
CCCOCCOC(=O)c1ccc2c(c1)[nH]c(=O)n2C	-3.927

SMILES	Percent Effect [%]
CN(C)CCN(C)S(=O)(=O)CC1CCOCC1	3.137
O=C(O)C(F)(F)F.O=C(O)C(F)(F)F.c1cncc(OCC2CC3(CCN(CC4CC4)CC3)CO2)c1 (configuration not stated)	-1.816
O=C(c1coc(CN2CCN(c3ccccc3F)CC2)n1)N1CCCC1	-9.887
Cc1cc(C[S+]([O-])CC(=O)NCc2ccccc2)no1 (configuration not stated)	111.1
C[C@@H]1CN(C(=O)Cn2ccc3ncccc3c2=O)C[C@H](C)O1	-28.32
Cc1nn(Cc2ccc(F)cc2)c2[nH]nc(N)c12	12.93
Cc1cc(CN2CCc3nn(C)c(=O)cc3C2)no1	-29.82
CNC(=O)c1cc(NC(=O)Nc2cnn(CC(C)C)c2)ccc1F	106.8
Cc1c(C(C)NC2CCOCC2)cnn1-c1ccc(F)cc1F (configuration not stated)	-3.497
CCc1nnc(C(C)N2CCN(CCC(C)(C)C)CC2)o1 (configuration not stated)	109.6
O=C(NCc1sc2ccccc2c1Cl)c1cc2n(n1)CCNC2	92.76
FC(F)(F)c1cccc(CN2CCOC[C@H](Oc3cccnc3)C2)c1	-1.353
CNc1cccc(C2CCCN(C(=O)c3ccncc3)C2)n1 (configuration not stated)	-7.86
Cc1nn(CC(=O)NCc2cc3n(n2)CCCN(CC(C)C)C3)cc1Cl	-2.88
Cn1ccnc1-c1noc(NCc2ccccc2)n1	-0.05664
CCN1CCC(NC(=O)CN2CCc3c(ncn3C)C2)CC1	-0.1158
Cc1nnc(NC(=O)NCc2ccc(C)n2C)s1	1.794
CCc1noc(C(C)N2CCC(NS(=O)(=O)c3cccs3)CC2)n1 (configuration not stated)	-6.324
CCN(CC)CCNC(=O)CCc1c(C)nn(-c2ccccc2Cl)c1C	121.6
CCc1cc(O)n2nc(C3CCCN3C(=O)c3ccccn3)cc2n1 (configuration not stated)	131.2
Cc1nc(N2CCOCC2)nc2c1CN(CC(=O)N(C)C)CC2	-19.6
CN1[C@H]2CC[C@@H]1CN(C(=O)c1nnc3n1CCCC3)CC2	1.056
COCc1ncc(CN(Cc2ccncc2)Cc2ccc(C)s2)cn1	12.8
CC(NC(=O)NCCN1CCCCCC1=O)c1nncn1C (configuration not stated)	-0.9457
CC(C)c1noc(CN2CCN(C(=O)c3ccncc3F)CC2)n1	113.2
CCCNC(=O)Nc1ccn(CCCOC)n1	-11.06

SMILES	Percent Effect [%]
CC(=O)N[C@@H]1CN(C(=O)c2ccoc2)C[C@H]1c1ccc(C)cc1	0.232
CCCc1noc(CCC(=O)N2CCCC2c2ccsc2)n1 (configuration not stated)	2.757
CC(C)n1nc(Cn2cccc2)c2c1CN(C1CCOCC1)C2.O=C(O)C(F)(F)F	-6.023
CC(=O)N1N=C(Cc2ccccc2)OC1C(=O)NCC(=O)OC(C)(C)C (configuration not stated)	112
CC(C)COCC(C)NC(=O)NCc1cccc(-n2cncn2)c1 (configuration not stated)	11.71
CSC1=Nc2c(cnn2-c2ccc(C)cc2)C2=NCCCN12	111.5
Cc1nc(N2CCOCC2)nc2c1CN(C(=O)C(C)C)CC2	99.02
COCCN1CCCC(O)(CN2CCCN(c3ncccn3)CC2)C1=O (configuration not stated)	-4.112
COc1ccc2cc(CN(C)C(C)c3nc(C(C)(C)C)no3)ccc2c1 (configuration not stated)	-2.359
CN(C)c1cc(N2CCN(c3ccccn3)CC2)ncn1	109.8
CC(O)(CNC(=O)c1cccnc1-n1cccn1)c1ccco1 (configuration not stated)	109
CC(NC(=O)NCCOc1ccc(F)c(F)c1)c1nncn1C (configuration not stated)	2.072
CC(=O)NCC(=O)N1Cc2cnc(CC(C)C)nc2C1	15.63
Cc1noc(-c2cnc(NCC3CCCO3)nc2-c2ccco2)c1C (configuration not stated)	115.5
O=C(CN1CCCCCC1)N1CCc2nnc(C3CCCNC3)n2CC1 (configuration not stated)	109
Cc1ccc(CC(=O)N2Cc3nccn3CC(CN(C)C)C2)cc1.O=C(O)C(F)(F)F (configuration not stated)	14
O=C(NC1CCCN(CCc2ccccc2)C1)c1ccccn1 (configuration not stated)	90.98
CC(C)C(=O)NC1CCN(Cc2cccc3c2OCCO3)CC1	6.757
Cc1cc2c(=O)n3c(nc2s1)CCN(C(=O)c1scnc1C)CC3	-10.56
CN(C)CCO[C@H]1CN(Cc2ccc3c(c2)OCO3)[C@@H]2COC[C@H]12.O=C(O)C(F)(F)F.O=C(O)C(F)(F)F	-6.328
COc1ccc(-n2ccc(C(=O)NCCN3CCCCC3)n2)cc1	102.6
CCc1ccc(C2COCCN2C(=O)Nc2cc(C)on2)o1 (configuration not stated)	-5.597
COc1cc2c(cc1C(=O)N1CC(c3ccncc3)C1)CCC2	-5.879
O=S(=O)(NCc1cccnc1OC1CCCC1)N1CCOCC1	-7.047

From ChEMBL document CHEMBL3988442, “University of Dundee, Small-Polar-MMV Screening Library” (2021)
